Test results taken from PubChem BioAssay (Tox21).
Results filed as inconclusive are left out. Active and inactive are the calls of the source. The call rests on the fitted dose curve.

Target: Acetylcholinesterase (Homo sapiens) (UniProt P22303)
Assay: Acetylcholinesterase (AChE) small molecule antagonists: colormetric cell-based qHTS assay (AID 1347395); further: nearly all actives have a fitted effect of over 30% in size
Details: SH-SY5Y cells AChE activity, colorimetric (Ellman); series mostly up to 115 µM; activity, negative = inhibition: at the top concentration
Outline: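 Neuroblastoma line SH-SY5Y supplied the enzyme; cells were preincubated with compound for 30 min at 37 C and 5% CO2. Acetylthiocholine with DTNB was then added for 90 min at 37 C, and thiocholine was measured by colour.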
On the % scale 0 is the no-effect control and ±100 the full control effect.

Acetylcholinesterase (Homo sapiens), sequence (P22303 whole entry, looked up): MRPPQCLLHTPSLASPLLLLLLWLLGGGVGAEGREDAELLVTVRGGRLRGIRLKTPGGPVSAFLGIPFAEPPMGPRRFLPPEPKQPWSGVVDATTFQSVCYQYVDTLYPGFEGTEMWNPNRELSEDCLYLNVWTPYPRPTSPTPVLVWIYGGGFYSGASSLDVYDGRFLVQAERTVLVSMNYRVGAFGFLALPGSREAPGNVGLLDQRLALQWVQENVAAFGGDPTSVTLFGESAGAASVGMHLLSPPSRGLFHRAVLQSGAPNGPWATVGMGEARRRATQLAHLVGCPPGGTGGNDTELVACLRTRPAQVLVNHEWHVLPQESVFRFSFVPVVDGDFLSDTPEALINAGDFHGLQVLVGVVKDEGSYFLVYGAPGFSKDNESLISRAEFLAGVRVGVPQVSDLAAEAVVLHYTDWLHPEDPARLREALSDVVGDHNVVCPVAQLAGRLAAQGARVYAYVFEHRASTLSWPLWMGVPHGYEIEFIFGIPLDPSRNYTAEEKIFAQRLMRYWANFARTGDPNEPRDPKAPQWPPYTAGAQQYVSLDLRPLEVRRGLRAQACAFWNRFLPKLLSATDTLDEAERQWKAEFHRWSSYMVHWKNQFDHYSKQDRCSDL

SMILES | activity, negative = inhibition | outcome
CC1OCCC1=O (stereo not drawn) | -0.403% (inactive) | –
COc1cc(N)ccc1C | -2.55% (inactive) | –
COc1ccc(-c2coc3cc(O)ccc3c2=O)cc1 | -0.424% (inactive) | –
CCCCC(CC)CN (stereo not drawn) | -1.48% (inactive) | –
CCCCCCCCO[C@@H]1O[C@H](CO)[C@@H](O)[C@H](O)[C@H]1O | 1.63% (inactive) | –
CCN(CC)CC(=O)OCC(=O)[C@@]1(O)CC[C@H]2[C@@H]3CCC4=CC(=O)CC[C@]4(C)[C@H]3[C@@H](O)C[C@@]21C | 0.264% [at 52.9 µM] (inactive) | –
O=C(O)c1cc(N=Nc2ccc([N+](=O)[O-])cc2)ccc1O | 18.9% (inactive) | –
CC(C)CCCCCCOC(=O)CCCCC(=O)OCCCCCCC(C)C | -1.72% (inactive) | –
CCOc1ccccc1O[C@H](c1ccccc1)[C@H]1CNCCO1 | – | inactive
CCO[Si](OCC)(OCC)OCC | 1.13% (inactive) | –
CC(C(=O)O)c1ccc2c(c1)[nH]c1ccc(Cl)cc12 (stereo not drawn) | 1.77% [at 52.9 µM] (inactive) | –
CC(C)CCC(=O)CCC(C)C | 10.3% (inactive) | –
C/C=C/C(=O)Oc1c(CCCCCC(C)C)cc([N+](=O)[O-])cc1[N+](=O)[O-] | 0.421% (inactive) | –
C=CCOc1nc(OCC=C)nc(OCC=C)n1 | 1.02% (inactive) | –
CCCCCCOC(=O)NC(=N)c1ccc(NCc2nc3cc(C(=O)N(CCC(=O)OCC)c4ccccn4)ccc3n2C)cc1 | 2.25% [at 52.9 µM] (inactive) | –
CN1CCCC1 | 0.283% (inactive) | –
CN(C)c1ccc(C=O)cc1 | 2.23% (inactive) | –
O=S(=O)(O)c1cc(O)c2ccc(Nc3ccccc3)cc2c1 | -0.631% (inactive) | –
Cn1c(=O)c2c(ncn2CC(=O)O)n(C)c1=O | 0.634% [at 52.9 µM] (inactive) | –
CC1=CCC2C(C1)C2(C)C (stereo not drawn) | 0.577% (inactive) | –
O=C(O)[C@H](O)c1ccccc1 | 4.71% [at 52.9 µM] (inactive) | –
CCCCCCOc1ccc(N)cc1 | -2.71% (inactive) | –
FC1(F)C(F)(F)C(F)(F)C2(F)C(F)(C1(F)F)C(F)(F)C(F)(F)C1(F)C(F)(F)C(F)(F)C(F)(F)C(F)(F)C12F (stereo not drawn) | 0.841% (inactive) | –
